# According to PubChem BioAssay (NCATS):
# Records with an inconclusive call do not appear. Unmarked numbers belong to inactive results. Active and inactive are the calls of the source. The call rests on the fitted dose curve; in most records, active means well fitted inhibition curve with a large enough effect; inconclusive means small, poorly fitted or top-dose-only effect; inactive means no such curve, though single readings can be large or run the other way.
# Assay: Primary qHTS for inhibitors of nuclear receptor binding SET domain protein 2 (NSD2) in an RCH-ACV wild type WT cells (2C) (AID 1645877); further: nearly all actives have a fitted effect of over 70% in size
# Conditions: RCH-ACV (leukaemia line) NSD2 WT (2C) viability, CellTiter-Glo, 72 h; series mostly up to 44.9 µM; activity change, negative = cell killing: at the top concentration
# Excerpt: Assay Provider: Jonathan D. Licht, MD
# University of Florida College of Medicine, Gainesville, FL
# Mutations in epigenetic regulators are common in relapsed pediatric acute lymphoblastic leukemia (ALL). Here, we uncovered the mechanism underlying the relapse of ALL driven by an activating mutation of the NSD2 histone methyltransferase (p.E1099K). […] Correction of this mutation restored glucocorticoid sensitivity. The transcriptional response to glucocorticoids was blocked in NSD2 mutant cells due to depressed glucocorticoid receptor (GR) levels and the failure of glucocorticoids to autoactivate GR expression. […] Pre-treatment of NSD2 p.E1099K cell lines and PDX samples with PRC2 inhibitors reversed glucocorticoid resistance in vitro and in vivo.
# High-throughput drug screening of isogenic RCH-ACV cell lines was performed at the National Center for Advancing Translational Science (NCATS), National Institutes of Health as previously described (1). Briefly, isogenic RCH-ACV NSD2 p.E1099K mutant (9B) and WT cells (2C) were plated at 500 cells/well in a 1536-well plate with a 72-hour incubation with compounds prior to addition of CellTiter-Glo to assess cell viability. NCATS libraries screened include: NPC, MIPE 5.0, Kinase and NPACT. To determine compound activity in the qHTS assay, the concentration-response data for each sample was plotted and modeled by a four-parameter logistic fit yielding IC50 and efficacy (maximal response) values. The area under the curve (AUC) of the dose-response curve ensures both efficacy (magnitude of cell killing) and potency (concentration that elicits cell killing) are accounted for in the analysis of activity.
# 1. Tobie D Lee, Olivia W Lee, Kyle R Brimacombe, Lu Chen, Rajarshi Guha, Sabrina Lusvarghi, Bethilehem G Tebase, Carleen Klumpp-Thomas, Robert W Robey, Suresh V Ambudkar, Min Shen, Michael M Gottesman, Matthew D Hall. A High-Throughput Screen of a Library of Therapeutics Identifies Cytotoxic Substrates of P-glycoprotein. Mol Pharmacol. 2019, Nov;96(5):629-640.
# On the % scale 0 is the no-effect control and ±100 the full control effect.
Compound,Potency,outcome,"activity change, negative = cell killing"
OC1CCC(Oc2cccc3cnc(Nc4ccc5nc[nH]c5c4)nc23)CC1 (stereo not given),468 nM (active),,
O=C(O)CNC(=O)c1nc(Cl)c2ccccc2c1O,,inactive,
Cn1cc(-c2ccc(-c3cncc(Cl)c3N3CCC4(CCNC4=O)CC3)cc2)cn1,833 nM (active),,
CC(C)(CO)n1cc(C(=O)c2cncc(NC(=O)Cc3ccc(Cl)cn3)c2)c2cnc(N)nc21,,,-5.51%
Nc1nc(F)nc2c1ncn2[C@@H]1O[C@H](COP(=O)(O)O)[C@@H](O)[C@@H]1O,1860 nM (active),,
CCC[C@H](NC(=O)/C(C#N)=C/c1cccc(Br)n1)c1ccccc1,13200 nM (active),,
CN(C)C[C@@H]1CCn2cc(c3ccccc32)C2=C(C(=O)NC2=O)c2cn(c3ccccc23)CCO1,6610 nM (active),,
COC1CC(C(=O)c2ccc3c(N)ncc(-c4ccc(-c5cnn(C)c5)cc4)c3n2)C1 (stereo not given),41.7 nM (active),,
COc1ccc(CNC(=O)c2cc(-c3cncc(Cl)c3)cnc2-c2ccccn2)nc1OC,,,-1.14%
CC(=O)c1cc2c(o1)C(=O)c1ccccc1C2=O,1320 nM (active),,
C=C1C[C@H]2C=Nc3cc(OCCCOc4cc5c(cc4OC)C(=O)N4CC(=C)C[C@H]4C=N5)c(OC)cc3C(=O)N2C1,,,-94.4%
C=C1/C(=C\C=C2/CCC[C@]3(C)[C@@H]([C@H](C)CCCC(C)(C)O)CC[C@@H]23)C[C@@H](O)C[C@@H]1O,16600 nM (active),,
COc1cc(C(=O)NC(N)=Nc2ccc(C)c(NC(=O)c3ccc(-c4ccccc4)cc3)c2)cc(OC)c1OC,11800 nM (active),,
Cn1c(-c2ccccc2C(F)(F)F)nnc1C12CCC(c3noc(C4CC(F)(F)C4)n3)(CC1)CC2,,,-0.266%
CC(=O)N1c2ccc(-c3ccc(C(=O)O)cc3)cc2[C@H](Nc2ccc(Cl)cc2)C[C@@H]1C,93.4 nM (active),,
COC1=C2C[C@H](C)C[C@H](OC)[C@H](O)[C@@H](C)/C=C(/C)[C@H](OC(N)=O)[C@@H](OC)/C=C\C=C(\C)C(=O)NC(=CC1=O)C2=O,,,-43.3%
CC1=C2[N-][C@H]([C@H](CC(N)=O)[C@@]2(C)CCC(=O)NC[C@@H](C)OP(=O)([O-])O[C@H]2[C@@H](O)[C@@H](n3cnc4cc(C)c(C)cc43)O[C@@H]2CO)[C@]2(C)N=C(C(C)=C3N=C(C=C4N=C1[C@@H](CCC(N)=O)C4(C)C)[C@@H](CCC(N)=O)[C@]3(C)CC(N)=O)[C@@H](CCC(N)=O)[C@]2(C)CC(N)=O.O.[Co+2],,,-16.2%
CCC(=O)O[C@]1(C(=O)CO)CC[C@H]2[C@@H]3CCC4=CC(=O)CC[C@]4(C)[C@H]3CC[C@@]21C,,,-24.1%
CC(=O)N[C@H]1[C@H](O[C@@H]2c3ccc(c(Cl)c3)Oc3cc4cc(c3O[C@@H]3O[C@H](CO)[C@@H](O)[C@H](O)[C@H]3NC(=O)CCCCCCCC(C)C)Oc3ccc(cc3Cl)C[C@H]3NC(=O)[C@H](N)c5ccc(O)c(c5)Oc5cc(O)cc(c5)[C@H](NC3=O)C(=O)N[C@H]4C(=O)N[C@H]3C(=O)N[C@@H]2C(=O)N[C@@H](C(=O)O)c2cc(O)cc(O[C@H]4O[C@H](CO)[C@@H](O)[C@H](O)[C@@H]4O)c2-c2cc3ccc2O)O[C@H](CO)[C@@H](O)[C@@H]1O,,,-3.83%
COc1cc(OCc2cccc(-c3ccccc3)c2C)cc(OC)c1CN1CCCC[C@H]1C(=O)O,,,-93.2%

Compound,Potency,outcome,"activity change, negative = cell killing"
CC(/C=C1\SC(=S)N(CC(=O)O)C1=O)=C\c1ccccc1,,inactive,
CC(C)n1c(=O)cc(N[C@@H](C)c2ccccc2)[nH]c1=O,,inactive,
CNCCCOc1cc(F)c(-c2c(Cl)nc3ncnn3c2N[C@@H](C)C(F)(F)F)c(F)c1,46.8 nM (active),,
O=C(Nc1cccc(C(F)(F)F)c1)c1cccc2cc(Oc3cc(CO)ncn3)ccc12,,,-13.7%
O=C(Nc1ccccc1)Nc1ccc(-c2ccc(C(=O)[C@@H]3CCC[C@H]3C(=O)O)cc2)cc1,,,-17.3%
CNc1nc(-c2ccc3c(N)n[nH]c3c2)cc(N2C[C@@H](C(=O)NC3CCCCC3)CC[C@H]2C)n1,833 nM (active),,
Cc1ccc(NC(=O)NCc2ccc3c(c2)CN(C2CCC(=O)NC2=O)C3=O)cc1Cl (stereo not given),1.2 nM (active),,
CC(C)NCCCn1c(Sc2cc(Cl)cc(Cl)c2)nc2c(N)ncnc21,18600 nM (active),,
COc1ccc(C(=O)N2CCN(C(=O)/C=C/c3ccc(Br)cc3)CC2)cc1,,,6.19%
COC1=C(OC)C(=O)C(C/C=C(\C)CC/C=C(\C)CC/C=C(\C)CC/C=C(/C)CC/C=C(\C)CC/C=C(\C)CC/C=C(\C)CC/C=C(\C)CC/C=C(\C)CCC=C(C)C)=C(C)C1=O,,inactive,
Cc1cc(C)c(CNC(=O)c2cc(-c3ccc(N4CCN(C)CC4)nc3)cc3c2c(C)cn3C(C)C)c(=O)[nH]1,20900 nM (active),,
COc1cc2c(NC3CCN(C4CCCCC4)CC3)nc(N3CCCN(C(C)C)CC3)nc2cc1OCCCN1CCCCC1,5250 nM (active),,
CO[C@H]1/C=C\C=C(\C)C(=O)NC2=CC(=O)C(NCCN(C)C)=C(C[C@@H](C)C[C@H](OC)[C@H](O)[C@@H](C)/C=C(/C)[C@@H]1OC(N)=O)C2=O,235 nM (active),,
O=C1NC(=O)/C(=C\c2ccc(-c3ccc(F)cc3)o2)S1,,inactive,
CC(C)(O)CC[C@@H](O)[C@](C)(O)[C@H]1CC[C@@]2(O)C3=CC(=O)[C@@H]4C[C@@H](O)[C@@H](O)C[C@]4(C)[C@H]3CC[C@]12C,,,-7.65%
CN(C)C/C=C/C(=O)Nc1ccc(C(=O)N2CCC[C@@H](Nc3ncc(Cl)c(-c4c[nH]c5ccccc45)n3)C2)cc1,132 nM (active),,
C[C@@H]1[C@H](O)[C@@H](C)/C=C/C=C/C=C/C=C/C=C/C=C/C=C/[C@H](O[C@@H]2O[C@H](C)[C@@H](O)[C@H](N)[C@@H]2O)C[C@@H]2O[C@](O)(C[C@@H](O)C[C@@H](O)[C@H](O)CC[C@@H](O)C[C@@H](O)CC(=O)O[C@H]1C)C[C@H](O)[C@H]2C(=O)O,,,-8.52%
CCCNC(=O)c1cn2ncnc(Nc3cc(C(=O)NC4CC4)ccc3C)c2c1C,,,9.35%
O=C(NCc1ccc(S(=O)(=O)c2cccc(C(F)(F)F)c2)cc1)c1cnc2[nH]ncc2c1,26.3 nM (active),,
CN(C)CCNC(=O)COc1c2cccc1Cc1cccc(c1OCC(=O)NCCN(C)C)Cc1cccc(c1OCC(=O)NCCN(C)C)Cc1cccc(c1OCC(=O)NCCN(C)C)C2,,,5.34% [at 9.23 µM]
